# Source: PubChem BioAssay
# Values without a mark were called inactive. Calls of active or inactive are those of the source.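 The calls were made as follows, unless noted: active = inhibition above 50%; inactive = the rest.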
# System: not listed separately
# Test: HepG2 cytotoxicity, primary screen, cytotoxicity control for P. falciparum antimalarial project, cell-based, ATP luminescence (AID 2303);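 also: 0% = DMSO wells and 100% = digitonin-killed cells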
# Details: HepG2 viability, 24-48 h, at 10 µM, active compounds read high
row,Compound,inhibition
1,O=C(/C=C/c1ccc(Cl)c(Cl)c1)N1CCC(CCCN2CCC(c3c[nH]c4ccc(O)cc34)CC2)CC1,60% (active)
2,C=CCOC(=O)N1CCC(CNCc2cccc(-c3ccc(-c4nc5c(C)cccc5[nH]4)cc3)c2)C1 (stereo not drawn),24%
3,CO/C(=C\C=C\c1cc2cc(Cl)c(Cl)cc2[nH]1)C(=O)NC1C[C@H]2CCC[C@@H](C1)N2C (stereo partly drawn),42%
4,Nc1ncc(-c2ccccc2)cc1-c1nc2cc(Cl)c(F)cc2[nH]1,37%
5,Cc1cccc2[nH]c(-c3ccc(-c4ccc(CN5CC(C)OC(C)C5)cc4)cc3)nc12 (stereo not drawn),37%
6,CCCCCc1cnc2nc(N)nc(N)c2c1,72% (active)
7,Nc1cccc(CNCc2cccc(-c3ccc(-c4nc5ccccc5[nH]4)cc3)c2)c1,-1%
8,CCCC(CCC)n1ccc2c3c(N)nc(N)nc3ccc21,66% (active)
9,COc1cccc(OC)c1C(=O)N1CCC2(CC1)C(=O)N(CC(=O)NC1CCCCC1)CN2c1ccccc1,16%
10,Cc1cc(N[C@@H](Cc2ccccc2)C(=O)NCc2cccs2)nc(NCCc2ccccn2)n1,-4%
11,OCC1CCN(Cc2ccc(-c3ccc(-c4nc5ccccc5[nH]4)cc3)cc2)CC1,37%
12,COc1cc(C(=O)N2COCC(CCCN3CCC(N4CCCC4)CC3)(c3ccc(Cl)c(Cl)c3)C2)cc(OC)c1OC (stereo not drawn),5%
13,COc1ccc2c(CCNc3nc(SC)ncc3C(=O)NCCc3ccc(F)cc3)c[nH]c2c1,3%
14,CCn1c(C2CCN(CCC3CCN(C(=O)/C=C/c4ccc(Cl)c(Cl)c4)CC3)CC2)nc2ccccc21,17%
15,CCN(CC)CCN(Cc1ccc(-c2ccc(C(F)(F)F)cc2)cc1)C(=O)Cn1c(/C=C/c2ccco2)nc(=O)c2ccccc21,28%
16,CC(=O)Nc1ccc(CN2CCCN(c3cc(NC(=O)c4cccc(C)c4)ccn3)CC2)cc1,-2%
17,O=C(NC1CC1)c1ccc(N2CCCC(COc3ccc4c(c3)CCCC4)C2)nc1 (stereo not drawn),-5%
18,CC(C)(C)c1ccccc1OCCCON1C(N)=NC(N)=NC1(C)C,63% (active)
19,O=C(Nc1ccccc1)Nc1cccc(-c2cccc(-c3nc4ccc(F)cc4[nH]3)c2)c1,38%
20,CC(C)c1ccc(NC(=O)c2ccc(C(=O)NC3CCN(Cc4ccsc4)C3)cc2)cc1 (stereo not drawn),17%

row,Compound,inhibition
1,O=C(Nc1ccc(C(F)(F)F)cc1)NC1CCN(c2ccnc3ccccc23)C1 (stereo not drawn),13%
2,C=CCOc1ccc(CNC2CCN(Cc3ccccc3)CC2)cc1Br,9%
3,COc1cccc(CN2CCCN(Cc3cccc(NC(=O)c4ccc(Cl)c(Cl)c4)c3)CC2)c1,26%
4,Cc1cc2ccc(/C=C/C(=O)NC3CCC(CCN4CCc5ccc(C#N)cc5CC4)CC3)cc2[nH]1 (stereo not drawn),19%
5,CCC1N=C(N)N=C(N)N1OCCCOc1c(Cl)cc(Cl)cc1Cl (stereo not drawn),67% (active)
6,NC(N)=NN=Cc1ccc2c(c1)Cc1ccccc1-2,72% (active)
7,Cc1ccc(S(=O)(=O)N(CCCNCc2cccc(O)c2)c2ccccc2)cc1,6%
8,COc1cc(F)c2ncc(C#N)c(CCN3CCC(NCc4ccc5c(c4)OCCO5)CC3)c2c1,5%
9,Nc1nc(N)c2c(Cl)c(N(Cc3ccccc3)Cc3ccccc3)ccc2n1,66% (active)
10,CCCN(CC1CC1)c1nc(C)nc2c(-c3ccccc3)cc(C)cc12,72% (active)
11,COc1ccc(-c2nc3c(N)nc(N)nc3nc2C(C)C)cc1,71% (active)
12,O=C(/C=C/c1ccc(C(F)(F)F)cc1)NCCCCCN1CCN(C(=O)Nc2ccc(Cl)cc2)CC1,37%
13,Oc1ccc(Nc2nc(N3CCCC3)c3ccccc3n2)cc1,10%
14,CCc1sc(CN(CCCNc2cc(=O)c3ccccc3[nH]2)Cc2sc(CC)c(Br)c2-c2ccsc2)c(-c2ccsc2)c1Br,10%
15,COc1ccc(C(=O)N[C@@H](CC(C)C)C(=O)NC2CC[C@@H](C)N(C(=O)Nc3ccc(Cl)cc3)CC2=O)cc1OCCN1CCOCC1 (stereo partly drawn),5%
16,C[C@@H]1CN(c2ccnc3ccc(Sc4ccc(Oc5ccccc5)cc4)cc23)C[C@H](C)N1,33%
17,O=C(Nc1ccc2c(c1)CCNCC2)Nc1ccc2ccccc2c1,-6%
18,O=C1CC(C(=O)Nc2cccc(-c3cccc(-c4nc5ccccc5[nH]4)c3)c2)c2ccccc2N1 (stereo not drawn),0%
19,CC(=O)c1cccc2[nH]c(C(=O)NC3CCC(CCN4CCc5ccc(C#N)cc5C4)CC3)cc12 (stereo not drawn),12%

# Molecular target: L-lactate dehydrogenase (Plasmodium falciparum (isolate CDC / Honduras)) (UniProt Q27743)
# Sequence (Q27743 whole entry, looked up): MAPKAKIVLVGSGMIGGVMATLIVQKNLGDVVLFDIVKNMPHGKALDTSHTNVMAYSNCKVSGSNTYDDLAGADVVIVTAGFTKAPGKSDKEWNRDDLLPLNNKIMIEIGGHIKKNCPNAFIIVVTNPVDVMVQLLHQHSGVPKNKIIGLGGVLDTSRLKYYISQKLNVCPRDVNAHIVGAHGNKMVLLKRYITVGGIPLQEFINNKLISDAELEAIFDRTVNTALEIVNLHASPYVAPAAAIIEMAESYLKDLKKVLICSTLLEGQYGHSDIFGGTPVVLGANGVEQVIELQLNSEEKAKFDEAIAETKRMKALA
# Test: PfLDH activity inhibition – cell lysate, 3D7 strain, counter-screen for P. falciparum growth inhibition project (AID 2304; call rule not given here;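 also: 0% = vehicle and 100% = reference inhibitor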)
# Details: P. falciparum 3D7 crude extract, LDH APAD/NBT absorbance; at 2 µM; active compounds read high
row,Compound,inhibition [%]
1,O=C(/C=C/c1ccc(Cl)c(Cl)c1)N1CCC(CCCN2CCC(c3c[nH]c4ccc(O)cc34)CC2)CC1,1
2,C=CCOC(=O)N1CCC(CNCc2cccc(-c3ccc(-c4nc5c(C)cccc5[nH]4)cc3)c2)C1 (stereo not drawn),1
3,CO/C(=C\C=C\c1cc2cc(Cl)c(Cl)cc2[nH]1)C(=O)NC1C[C@H]2CCC[C@@H](C1)N2C (stereo partly drawn),-2
4,Nc1ncc(-c2ccccc2)cc1-c1nc2cc(Cl)c(F)cc2[nH]1,1
5,Cc1cccc2[nH]c(-c3ccc(-c4ccc(CN5CC(C)OC(C)C5)cc4)cc3)nc12 (stereo not drawn),3
6,CCCCCc1cnc2nc(N)nc(N)c2c1,-1
7,Nc1cccc(CNCc2cccc(-c3ccc(-c4nc5ccccc5[nH]4)cc3)c2)c1,-2
8,CCCC(CCC)n1ccc2c3c(N)nc(N)nc3ccc21,-2
9,COc1cccc(OC)c1C(=O)N1CCC2(CC1)C(=O)N(CC(=O)NC1CCCCC1)CN2c1ccccc1,5
10,Cc1cc(N[C@@H](Cc2ccccc2)C(=O)NCc2cccs2)nc(NCCc2ccccn2)n1,-2
11,OCC1CCN(Cc2ccc(-c3ccc(-c4nc5ccccc5[nH]4)cc3)cc2)CC1,1
12,COc1cc(C(=O)N2COCC(CCCN3CCC(N4CCCC4)CC3)(c3ccc(Cl)c(Cl)c3)C2)cc(OC)c1OC (stereo not drawn),-1
13,COc1ccc2c(CCNc3nc(SC)ncc3C(=O)NCCc3ccc(F)cc3)c[nH]c2c1,-1
14,CCn1c(C2CCN(CCC3CCN(C(=O)/C=C/c4ccc(Cl)c(Cl)c4)CC3)CC2)nc2ccccc21,2
15,CCN(CC)CCN(Cc1ccc(-c2ccc(C(F)(F)F)cc2)cc1)C(=O)Cn1c(/C=C/c2ccco2)nc(=O)c2ccccc21,-2
16,CC(=O)Nc1ccc(CN2CCCN(c3cc(NC(=O)c4cccc(C)c4)ccn3)CC2)cc1,-1
17,O=C(NC1CC1)c1ccc(N2CCCC(COc3ccc4c(c3)CCCC4)C2)nc1 (stereo not drawn),-5
18,CC(C)(C)c1ccccc1OCCCON1C(N)=NC(N)=NC1(C)C,5
19,O=C(Nc1ccccc1)Nc1cccc(-c2cccc(-c3nc4ccc(F)cc4[nH]3)c2)c1,4
20,CC(C)c1ccc(NC(=O)c2ccc(C(=O)NC3CCN(Cc4ccsc4)C3)cc2)cc1 (stereo not drawn),-2

row,Compound,inhibition [%]
1,O=C(Nc1ccc(C(F)(F)F)cc1)NC1CCN(c2ccnc3ccccc23)C1 (stereo not drawn),0
2,C=CCOc1ccc(CNC2CCN(Cc3ccccc3)CC2)cc1Br,-2
3,COc1cccc(CN2CCCN(Cc3cccc(NC(=O)c4ccc(Cl)c(Cl)c4)c3)CC2)c1,0
4,Cc1cc2ccc(/C=C/C(=O)NC3CCC(CCN4CCc5ccc(C#N)cc5CC4)CC3)cc2[nH]1 (stereo not drawn),-1
5,CCC1N=C(N)N=C(N)N1OCCCOc1c(Cl)cc(Cl)cc1Cl (stereo not drawn),2
6,NC(N)=NN=Cc1ccc2c(c1)Cc1ccccc1-2,-2
7,Cc1ccc(S(=O)(=O)N(CCCNCc2cccc(O)c2)c2ccccc2)cc1,2
8,COc1cc(F)c2ncc(C#N)c(CCN3CCC(NCc4ccc5c(c4)OCCO5)CC3)c2c1,-7
9,Nc1nc(N)c2c(Cl)c(N(Cc3ccccc3)Cc3ccccc3)ccc2n1,2
10,CCCN(CC1CC1)c1nc(C)nc2c(-c3ccccc3)cc(C)cc12,1
11,COc1ccc(-c2nc3c(N)nc(N)nc3nc2C(C)C)cc1,6
12,O=C(/C=C/c1ccc(C(F)(F)F)cc1)NCCCCCN1CCN(C(=O)Nc2ccc(Cl)cc2)CC1,-8
13,Oc1ccc(Nc2nc(N3CCCC3)c3ccccc3n2)cc1,-6
14,CCc1sc(CN(CCCNc2cc(=O)c3ccccc3[nH]2)Cc2sc(CC)c(Br)c2-c2ccsc2)c(-c2ccsc2)c1Br,0
15,COc1ccc(C(=O)N[C@@H](CC(C)C)C(=O)NC2CC[C@@H](C)N(C(=O)Nc3ccc(Cl)cc3)CC2=O)cc1OCCN1CCOCC1 (stereo partly drawn),5
16,C[C@@H]1CN(c2ccnc3ccc(Sc4ccc(Oc5ccccc5)cc4)cc23)C[C@H](C)N1,7
17,O=C(Nc1ccc2c(c1)CCNCC2)Nc1ccc2ccccc2c1,-1
18,O=C1CC(C(=O)Nc2cccc(-c3cccc(-c4nc5ccccc5[nH]4)c3)c2)c2ccccc2N1 (stereo not drawn),1
19,CC(=O)c1cccc2[nH]c(C(=O)NC3CCC(CCN4CCc5ccc(C#N)cc5C4)CC3)cc12 (stereo not drawn),1
